Compounds with a hit are over-represented: about 6.6% of the library has one in this group of screens.
KB-3-1 cytotox: KB-3-1 parental cell cytotoxicity. KB-3-1 viability, CellTiter-Glo ATP luminescence, 72 h. Potency, µM (top dose mostly 46.1 µM), usual class: cytotoxic. 400,000 compounds, 1.4% hits; also: % is scaled to controls: 0 for no effect and ±100 for the full control effect; nearly all actives have a fitted effect of over 60% in size
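Parental KB-3-1 adenocarcinoma cells in phenol-red-free DMEM with 10% FBS were pin-treated with compounds at several concentrations, incubated 72 h at 37 °C, and viability read by CellTiter-Glo luminescence; concentration-effect curves were fitted after normalization.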
KB-V1 MDR tox: KB-V1 MDR subline cytotoxicity; KB-V1 MDR cells viability, CellTiter-Glo, 72 h; Potency, µM (highest dose often 46.1 µM), most hits filed as cytotoxic; 400,000 compounds, 3.4% hits; AID 1347076; also: % is scaled to controls: 0 for no effect and ±100 for the full control effect; nearly all actives have a fitted effect of over 60% in size
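KB-V1 MDR subline cells in DMEM (phenol-red free, 10% FBS) exposed to compounds in qHTS concentration series for 72 h at 37 degrees C. Viability read by CellTiter-Glo luminescence; concentration-effect curves fitted after normalization and correction.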
TSG101-PTAP inh: blocks PTAP/TSG101 interaction to inhibit HIV-1 budding; AID 493005; 340,000 tested, under 10 active; Q99816; Fluorescence polarization, FITC-PTAP peptide / Tsg101 binding; Potency, µM (doses to about 115 µM), without a hit: at the highest dose activity change, negative = inhibition, most hits filed as inhibitors; active = well fitted inhibition curve with a large enough effect in the main read-out, with a control signal flat, not every such curve was filed as active; inconclusive = small, poorly fitted or top-dose-only effect, or effect the other way, or a change in a side signal; inactive = no such curve, though single readings can be large or run the other way; also: % of control where 0% means no effect
Target sequence (Q99816 whole entry, looked up): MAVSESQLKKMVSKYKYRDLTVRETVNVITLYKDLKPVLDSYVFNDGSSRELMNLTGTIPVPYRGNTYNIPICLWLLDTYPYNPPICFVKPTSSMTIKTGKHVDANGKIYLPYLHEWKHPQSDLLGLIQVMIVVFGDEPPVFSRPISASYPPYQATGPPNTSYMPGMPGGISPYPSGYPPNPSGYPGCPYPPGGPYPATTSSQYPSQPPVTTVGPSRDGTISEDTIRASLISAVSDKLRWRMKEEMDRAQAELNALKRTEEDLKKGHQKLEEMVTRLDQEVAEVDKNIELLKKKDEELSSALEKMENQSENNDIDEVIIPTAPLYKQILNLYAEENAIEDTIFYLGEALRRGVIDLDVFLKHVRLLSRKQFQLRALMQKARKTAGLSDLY
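Steps: Tsg101 binding domain dispensed (10 uM final), compounds pinned in DMSO, FITC-labeled PTAP-motif peptide added (50 nM final); after 20 min binding at room temperature, polarization measured.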
SW480 rereplic: inducers of DNA re-replication in SW480 colon cancer cells; Potency, µM (titrated, usually from 46.1 µM), for the others: at the top dose re-replication activation, hits mostly activators; SW480 DNA re-replication, Hoechst DNA content imaging, 48 h; AID 624297; 340,000 compounds, 1.8% hits; also: % of control where 0% means no effect; nearly all actives have a fitted effect of over 55% in size
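250 cells/well; 23 nL cpd via pin tool; 48 hr, 37 C, 5% CO2; Hoechst 40 min; imager read of total nuclear intensity, ex 405/em 500-530 nm.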
MCF10A rereplic: DNA re-replication induction in MCF 10a cells. MCF 10A DNA re-replication, Hoechst nuclear intensity, 48 h. 350,000 compounds, 2.9% hits. Potency, µM (titrated, usually from 46.1 µM), without a hit: at the highest dose activity, positive = re-replication, most hits filed as activators; also: % of control where 0% means no effect; nearly all actives have a fitted effect of over 50% in size
RGS4 inh: human RGS4 inhibition. P49798. Potency, µM (titrated, usually from 114 µM), inactives show at the top dose activity change, negative = inhibition, most hits filed as inhibitors. 390,000 compounds, 0.039% hits. Transcreener GDP fluorescence polarization, RGS4-accelerated GTP hydrolysis; also: % is scaled to controls: 0 for no effect and ±100 for the full control effect; nearly all actives have a fitted effect of over 75% in size
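MLSMR compounds (23 nl, pin-transferred) preincubated 10 min at room temperature with a 500nM (2x) first reagent, then RGS4 at 900nM (2x) plus Transcreener GDP mix added; fluorescence polarization (620/688 nm) read before and after 90 min at 30 °C.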
Numbers without * were called inactive; i = inactive; ? = inconclusive; . = no result given; ! = a repeat was not active; [ ] = another dose, or the depositor's remark. Unless noted, calls follow the shape of the dose curve; as a rule, active = well fitted curve in the direction sought with a large enough effect; inconclusive = small, poorly fitted or top-dose-only effect, or another doubt; inactive = no such curve, though single readings can be large; an effect the other way counts as inactive or inconclusive. Potency is read from the fitted curve at half-maximal effect.

SMILES	KB-3-1 cytotox	KB-V1 MDR tox	TSG101-PTAP inh	SW480 rereplic	MCF10A rereplic	RGS4 inh
COc1cc(NC(=O)c2noc3c2CC(C(C)(C)C)CC3)cc(OC)c1OC (configuration not stated)	i	16.4µM*	.	.	.	-25.1%
CCOC(=O)c1sc2nc(CC(=O)OC)nc(NCc3ccc(Cl)cc3)c2c1C	i	?	-1.7%	1.3%	-2.9%	-22.6%
Oc1ccc(/C=N/NC(=S)NCc2ccco2)cc1	i	i	-6.6%	-5.4%	-2.8%	-34.9%
CCCCCCc1cc2cc(S(=O)(=O)c3ccc(C)cc3)c(=O)oc2cc1O	i	i	-4.6%	18.4µM*	?	-20.3%
CCCN1CCN(CCCNC(=O)c2ccc3c(c2)sc2nc(-c4ccc(OC)cc4)cn23)CC1	.	.	.	.	.	-7.7%
Cc1cc(C)n(C(C[N+](=O)[O-])c2ccc(Cl)cc2)n1 (configuration not stated)	?	?	-5.7%	?	14.6µM*	-27.6%
COC(=O)c1ccc(NC(=O)CCn2cnnn2)cc1	i	i	.	.	.	-11.8%
O=C(Nc1sc2c(c1C(=O)NCc1ccco1)CCCC2)c1cc(=O)c2ccccc2o1	.	.	.	.	.	20.6%
Cc1ccc(S(=O)(=O)C(NC(=O)c2ccccc2)=C(Cl)Cl)cc1	?	?	-0.1%	?	6.51µM*	15.8%[11.4 µM]
CCOc1ccccc1C(=O)Nc1ccccc1O	i	i	-0.9%	-12.4%	0.1%	-14.9%
CCN(c1ccccc1)S(=O)(=O)c1ccc(N2CCN(c3ccc(O)cc3)CC2)nc1	?	i	-6.6%	?	18.4µM*	-52.2%
Cc1ccccc1CN1CCN(C(C)C(=O)NCc2ccccc2)CC1 (configuration not stated)	i	i	1.1%	-5.4%	1.3%	0.9%
COc1cc(NC(=O)COCc2cc(-c3ccc(F)cc3)on2)cc(OC)c1OC	?	i	.	.	.	-20.9%
CCC1=NN(C(=O)Cc2ccc(OC)c(OC)c2)C(O)(C(F)(F)F)C1 (configuration not stated)	i	14.6µM*	-6.1%	-20.8%	-0.6%	-9.6%
CCOC(=O)COc1ccc(F)cc1C(=O)c1ccn2nc(-c3ccc(Cl)cc3)cc2n1	i	?	.	.	.	5.3%
Cc1ccc(C)c(N2CCN(S(=O)(=O)c3ccc(F)c(C(=O)Nc4ccc(Cl)cc4Cl)c3)CC2)c1	.	.	.	.	.	9.9%
Cc1nn(-c2ccccc2)c(C)c1NC(=O)COc1ccc(C#N)cc1	i	18.4µM*	-1.2%	3.8%	?	-7.0%
COc1ccccc1NC(=O)CSc1cn(CC(=O)N2CCCC2)c2ccccc12	i	i	.	.	.	16.6%
O=C(NCC(c1ccco1)N1CCCC1)c1cn(-c2ccccc2)nc1-c1ccc(F)cc1 (configuration not stated)	i	i	-4.8%	?	20.6µM*	-2.3%
CCCOc1ccc(Cn2c(=O)oc3ccc(C)cc32)cc1OC	i	11.6µM*	0.2%	-1.5%	-4.1%	0.6%[11.4 µM]
Cc1ccc(Cn2c(C)c3cnn(CC(=O)NCCc4ccc(Cl)cc4)c(=O)c3c2C)cc1	i	i	.	.	.	11.7%
COc1ccc(NC(=O)c2c(C)oc3ccc(O)c(CN4CCN(Cc5ccccc5)CC4)c23)cc1Cl	.	.	.	.	.	13.5%
Cn1c(N2CCN(C(c3ccccc3)c3ccccc3)CC2)nc2c1c(=O)[nH]c(=O)n2C	?	20.6µM*	-2.6%	-6.2%	7.2%	-4.6%
COc1cc(NC(=O)c2cc(-c3cccc(Cl)c3)on2)c(OC)cc1Cl	i	i	.	.	.	8.0%
COc1cc(NC(=O)Cn2cc(C(=O)c3ccc(F)cc3)c(=O)c3ccc(C)nc32)cc(OC)c1	i	i	.	.	.	-11.5%
NNc1nc(-c2ccccc2Cl)nc2sc3c(c12)CCCC3	?	4.61µM*	-4.3%	?	16.1%	3.7%
CCOc1c(Br)cc(CNC2CCCCCCC2)cc1OC	?	?	-2.7%	?	10.3µM*	-2.9%
